# Only some compounds are listed: those with a hit (about 3.6% of all), similar ones and a draw of the others.
# GCN5L2 inh: qHTS Assay for Inhibitors of GCN5L2. Histone acetyltransferase KAT2A (Homo sapiens), Q92830. GCN5L2 HAT assay, ThioGlo1 CoA-SH fluorescence. Potency, µM (titrated, usually from 58.9 µM), for the others: at the highest dose activity change, negative = inhibition, actives largely listed as inhibitors. actives 0.21% (n = 390,000). AID 504327, 2011; also: % is scaled to controls: 0 for no effect and ±100 for the full control effect
#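 GCN5L2 (20nM final) in 50mM HEPES, 0.1mM EDTA pH 7.5, 0.01% Tween-20 was preincubated 15 min at room temperature with compound, then given ThioGlo1 (50uM), H3(1-25) peptide (75uM) and acetyl-CoA (70uM); CoA-thiol fluorescence (Ex340/Em540) was read at 0 and 20 min.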
# Sfp inh: qHTS Assay for Inhibitors of Bacillus subtilis Sfp phosphopantetheinyl transferase (PPTase) | actives 3.5% (n = 310,000) | 4'-phosphopantetheinyl transferase ffp (Bacillus subtilis), Q9F4F7 | Biochemical Sfp PPTase activity, qHTS | Potency, µM, without a hit: largest response in the series, negative = inhibition, actives largely listed as inhibitors | AID 1490, 2009;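 also: the enzyme is Sfp with the accession as filed and its product quenches rhodamine fluorescence; 0% = enzyme reaction without inhibitor and -100% = no enzyme wells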
#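 Reaction rates are the 30-min fluorescence difference (ex 525, em 598 nm) in wells containing 15 nM Sfp, 5 uM rhodamine-CoA and 12.5 uM BHQ-2-YbbR at pH 7.6 with 10 mM MgCl2.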
# JMJD2E inh: qHTS Assay for Inhibitors of Human Jumonji Domain Containing 2E (JMJD2E); Potency, µM (top dose mostly 57.1 µM), for inactives: at the top dose activity change, negative = inhibition, usual class: inhibitors; actives 1.6% (n = 230,000); AID 2147, 2009; JMJD2E catalytic domain, FDH-coupled NADH fluorescence (FDH is formaldehyde dehydrogenase); Lysine-specific demethylase 4E (Homo sapiens), B2RXH2; active = well fitted inhibition curve with a large enough effect, not every such curve was filed as active; inconclusive = small, poorly fitted or top-dose-only effect, or another doubt; inactive = no such curve, though single readings can be large or run the other way;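 also: 0% = wells with enzyme and -100% = buffer wells without enzyme; nearly all actives have a fitted effect of over 50% in size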
# Epigenetic derep: Quantitative High-Throughput Screen for Regulators of Epigenetic Control. murine LDR cells, GFP reporter derepression, 30 h. Potency, µM (doses to about 53.9 µM), for inactives: top-dose GFP activation, hits mostly activators. actives 0.2% (n = 280,000). AID 1865, 2009; also: % of control where 0% means no effect; nearly all actives have a fitted effect of over 60% in size
#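 Reporter derepression read as number of fluorescent GFP-positive objects, 20-120 um in size, counted by laser-scanning cytometer. Mouse LDR line with an epigenetically silenced CMV-GFP locus; compound incubation 30 h, 37 C.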
# NPSR antagonist: qHTS Assay for Antagonists of the Neuropeptide S Receptor: cAMP Signal Transduction. CHO-NPSR cells, cAMP TR-FRET, antagonist mode. Potency, µM (series often up to 38.3 µM), for the others: at the highest dose activity change, negative = inhibition, most hits filed as inhibitors. actives 1% (n = 220,000). AID 1461, 2008; also: % is scaled to controls: 0 for no effect and ±100 for the full control effect; nearly all actives have a fitted effect of over 50% in size
# IMPase Li cell: qHTS Assay for Identifying the Cell-Membrane Permeable IMPase Inhibitors: Potentiation with Lithium; CHO-M1 cells, IP1 TR-FRET (IP-One), carbachol + lithium; Potency, µM (doses to about 59.4 µM), for the others: at the top dose activity, negative = IMPase inhibition, usual class: inhibitors; actives 0.35% (n = 210,000);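 also: IP1 builds up when IMPase is blocked and the TR-FRET signal falls; plate controls were basal vehicle for no effect and high inhibitor control for full effect; nearly all actives have a fitted effect of over 50% in size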
#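 IP1 accumulation measured by competitive TR-FRET in lysed CHO-M1 cells after 30 min compound exposure at 37C, with a small lithium addition to potentiate weak responses. Hill-equation AC50 from ratio and donor-channel data.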
# * hit, by the source's call; ? = inconclusive; nt = no result shown; [ ] = remark or other dose. Unless noted, calls follow the shape of the dose curve; as a rule, active = well fitted curve in the direction sought with a large enough effect; inconclusive = small, poorly fitted or top-dose-only effect, or another doubt; inactive = no such curve, though single readings can be large; an effect the other way counts as inactive or inconclusive. Potency is read from the fitted curve at half-maximal effect.
SMILES,GCN5L2 inh,Sfp inh,JMJD2E inh,Epigenetic derep,NPSR antagonist,IMPase Li cell
Cc1ccc(-c2cc(-c3ccccc3)[nH]c(=S)c2C#N)cc1,-3%,8%,12%,0%,-4%[46.1 µM],?
COCCCNC(=O)c1ccc(C(=O)NCCCOC)cc1,0%,18%,-1%,0%,4%[46.1 µM],0%[38.3 µM]
O=C(Nc1ccc(OCC(F)(F)C(F)F)c(C(F)(F)F)c1)c1ccccc1O,-11%,30%,?,-1%,7.9µM*,22%
Cc1ccc(OCCOCCN2CCN(C)CC2)c(C(C)(C)C)c1,-15%,50µM*,nt,nt,nt,nt
CN1C(=CC=C2C=C(I)C(=O)C(I)=C2)C(C)(C)c2ccccc21,-10%,89µM*,0%,0%,?,nt
COc1ccccc1CN=Cc1[nH]c2ccc(Br)c(Cl)c2c1O,-14%,?,-22%,1%,20%[46.1 µM],7.1µM*
Cc1ccc(C(=O)N/C(=C/c2ccco2)C(=O)Nc2cccc(C(=O)O)c2)cc1,-10%,45µM*,nt,nt,nt,nt
COc1ccccc1-c1nc2n(n1)C(c1ccccc1Cl)C(C(=O)Nc1cccnc1)=C(C)N2 (stereo unspecified),-2%,nt,nt,-1%,nt,nt
Cc1ccc(CN(Cc2ccco2)C(=S)NCC(=O)NC2CC2)cc1,-7%,50µM*,1%,1%,4%,-7%
O=C(O)Cc1sc(NCCc2ccccc2)nc1-c1ccc(F)cc1,-4%,-6%,nt,nt,nt,nt
CN(C)c1ccc(P(=O)(OC2CCCCC2)C(O)c2ccncc2)cc1 (stereo unspecified),-9%,6%,22µM*,2%,28%,nt
CCCSC1=C(C#N)C(c2cc(OC)ccc2OC)CC(=O)N1 (stereo unspecified),-1%,-7%,-2%,4%,-1%[46.1 µM],4%
CCc1cccc(NC(=S)N(CCOC)C(C)c2ccco2)c1 (stereo unspecified),-8%,56µM*,-2%,-3%,-57%,nt
O=C(COc1ccccc1[N+](=O)[O-])Nc1ccc(NC(=O)c2cc3ccccc3o2)cc1,-4%,-27%,-2%,0%,29%,3%
Nc1[nH]c(N=NC(=O)c2ccccc2)c2ccccc12,-3%,-25%,3%,-1%,-10%,4%
CC(C(=O)Nc1ccc(O)cc1C(=O)O)N1C(=O)/C(=C\c2cccs2)SC1=S (stereo unspecified),-37%,22µM*,nt,nt,nt,nt
CCNc1nc(NCC)nc(N/N=C/c2ccc(N(C)C)cc2)n1,-12%,25%,?,0%,-36%,18%
COc1cccc2sc(NNC(=O)COc3ccccc3)nc12,-11%,?,21%,-3%,7%,3%
Cc1cc(NC2CCCCC2)nc(-n2nc(C)cc2C)n1,-4%,nt,nt,nt,nt,nt
O=C(NC1CC1)c1ccc(F)cc1Cl,1%,18%,0%,0%,2%[46.1 µM],26%[38.3 µM]
O=C(Cc1ccccc1)N/N=C/c1cc(Br)cc(Cl)c1O,-12%,-2%,6.3µM*,-1%,-50%,-13%
COC(=O)CC1c2ccccc2C(Cc2ccc(OC)cc2)C(C)N1C(=O)OC (stereo unspecified),nt,-6%,1%[11.4 µM],nt,nt,6%

# Screening results from PubChem.
